This note sets out measurements from ChEMBL document CHEMBL3988442, “University of Dundee, Small-Polar-MMV Screening Library” (2021).

For some assays here: Results with a measured potency or affinity are listed apart.

Set-up in all cases: scale not given: direction of the effect not stated beside the values
For assay [1], the target named is Protein translocase subunit SecA (Escherichia coli (strain K12)) (UniProt P10408). As to the kind of experiment: Assay to Identify E. coli SecA ATPase Inhibitors. The assay is classed as functional. The settings on record: 30 µM.
Chain of Protein translocase subunit SecA (Escherichia coli (strain K12)) (P10408 whole entry): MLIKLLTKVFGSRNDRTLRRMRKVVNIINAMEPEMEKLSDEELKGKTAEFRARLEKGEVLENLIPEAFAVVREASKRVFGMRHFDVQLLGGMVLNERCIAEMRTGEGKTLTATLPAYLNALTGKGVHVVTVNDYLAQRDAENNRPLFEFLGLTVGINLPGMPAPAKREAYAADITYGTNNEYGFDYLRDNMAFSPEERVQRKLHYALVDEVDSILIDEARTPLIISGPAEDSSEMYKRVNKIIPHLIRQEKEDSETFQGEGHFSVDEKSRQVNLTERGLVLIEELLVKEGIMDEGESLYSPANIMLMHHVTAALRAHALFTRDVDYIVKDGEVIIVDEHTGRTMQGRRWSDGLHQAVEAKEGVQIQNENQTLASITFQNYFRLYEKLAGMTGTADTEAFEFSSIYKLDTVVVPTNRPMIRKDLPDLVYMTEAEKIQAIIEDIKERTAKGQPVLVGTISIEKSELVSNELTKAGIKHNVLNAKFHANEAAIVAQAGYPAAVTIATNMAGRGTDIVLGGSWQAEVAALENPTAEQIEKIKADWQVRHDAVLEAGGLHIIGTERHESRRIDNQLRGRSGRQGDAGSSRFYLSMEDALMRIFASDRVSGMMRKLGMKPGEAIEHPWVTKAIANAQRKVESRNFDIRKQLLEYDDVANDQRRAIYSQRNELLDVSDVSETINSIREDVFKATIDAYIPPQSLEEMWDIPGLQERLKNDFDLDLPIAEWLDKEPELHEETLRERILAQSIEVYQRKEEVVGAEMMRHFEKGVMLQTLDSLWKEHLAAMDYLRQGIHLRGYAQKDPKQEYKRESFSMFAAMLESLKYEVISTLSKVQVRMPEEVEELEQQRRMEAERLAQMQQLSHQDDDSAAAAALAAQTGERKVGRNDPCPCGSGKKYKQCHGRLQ
Assay [2] addresses T1, Ubiquitin-activating enzyme e1, putative (Leishmania donovani (strain BPK282A1)) (UniProt E9BSI1).
T1 sequence (whole entry): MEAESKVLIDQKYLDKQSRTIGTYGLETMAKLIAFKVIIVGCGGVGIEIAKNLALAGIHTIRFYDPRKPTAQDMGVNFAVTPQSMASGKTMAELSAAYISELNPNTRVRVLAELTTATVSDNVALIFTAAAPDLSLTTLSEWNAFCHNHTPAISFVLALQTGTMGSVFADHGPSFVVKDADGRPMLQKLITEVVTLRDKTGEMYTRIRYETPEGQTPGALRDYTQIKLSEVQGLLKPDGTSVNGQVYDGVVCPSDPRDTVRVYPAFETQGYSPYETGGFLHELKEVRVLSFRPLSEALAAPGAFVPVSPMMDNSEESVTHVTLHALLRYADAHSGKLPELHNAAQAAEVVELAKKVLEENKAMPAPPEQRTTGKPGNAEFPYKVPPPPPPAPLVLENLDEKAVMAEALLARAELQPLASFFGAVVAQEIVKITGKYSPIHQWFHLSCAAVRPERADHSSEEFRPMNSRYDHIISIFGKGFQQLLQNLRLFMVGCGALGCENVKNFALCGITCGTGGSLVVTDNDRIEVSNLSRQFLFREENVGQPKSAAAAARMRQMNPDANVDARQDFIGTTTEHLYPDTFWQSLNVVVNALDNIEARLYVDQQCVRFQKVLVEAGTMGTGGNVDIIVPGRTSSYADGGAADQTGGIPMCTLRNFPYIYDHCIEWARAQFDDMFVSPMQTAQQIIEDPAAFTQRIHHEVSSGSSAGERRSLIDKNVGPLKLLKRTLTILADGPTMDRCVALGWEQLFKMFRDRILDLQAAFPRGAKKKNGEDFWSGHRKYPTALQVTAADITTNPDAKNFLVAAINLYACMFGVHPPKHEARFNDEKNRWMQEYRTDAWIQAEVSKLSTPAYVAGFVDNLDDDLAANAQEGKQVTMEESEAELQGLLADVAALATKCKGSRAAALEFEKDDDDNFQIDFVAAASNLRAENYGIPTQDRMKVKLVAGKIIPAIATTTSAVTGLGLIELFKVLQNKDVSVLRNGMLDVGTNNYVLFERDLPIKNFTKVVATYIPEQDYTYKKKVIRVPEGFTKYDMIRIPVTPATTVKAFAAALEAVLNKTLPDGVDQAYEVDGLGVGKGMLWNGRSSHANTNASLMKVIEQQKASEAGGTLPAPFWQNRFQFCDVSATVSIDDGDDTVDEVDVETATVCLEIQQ
As to the kind of experiment: Leishmania donovani Ubiquitin Activating Enzyme (LdE1). The conditions noted are these: 30 µM. The assay is classed as functional.

Assay [3] addresses AMP-activated protein kinase, AMPK (Homo sapiens) (UniProt P54646+O43741+P54619+Q9UGJ0+Q9Y478+Q13131+Q9UGI9). As to the kind of experiment: AMP-dependent Kinase enzyme assay. An in vitro enzyme assay that detects ADP turnover that is directly proportional to AMPK activity. This uses naive AMPK that is activated during the assay with MK-8722. The assay is classed as functional. The settings on record: 30 µM.

For assay [4], the target named is Sialic acid-binding Ig-like lectin 9 (Homo sapiens) (UniProt Q9Y336). Nature of the assay: Hs-Siglec9 ALPHAscreen SOP 20170721. The settings on record: 10 µM.
Chain of Sialic acid-binding Ig-like lectin 9 (Homo sapiens) (Q9Y336 whole entry): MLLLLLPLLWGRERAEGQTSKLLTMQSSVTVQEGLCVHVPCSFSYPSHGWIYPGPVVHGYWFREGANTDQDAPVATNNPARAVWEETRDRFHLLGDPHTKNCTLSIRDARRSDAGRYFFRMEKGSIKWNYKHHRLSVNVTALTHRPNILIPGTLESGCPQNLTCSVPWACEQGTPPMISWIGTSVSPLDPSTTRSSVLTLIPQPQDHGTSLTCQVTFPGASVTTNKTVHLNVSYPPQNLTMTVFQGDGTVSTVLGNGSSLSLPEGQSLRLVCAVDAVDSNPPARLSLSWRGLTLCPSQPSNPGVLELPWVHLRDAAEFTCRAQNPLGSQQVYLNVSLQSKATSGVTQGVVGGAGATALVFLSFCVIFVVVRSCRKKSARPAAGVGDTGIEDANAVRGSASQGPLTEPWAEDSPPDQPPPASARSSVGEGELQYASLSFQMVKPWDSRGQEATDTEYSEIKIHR
Assay [5] relates to Trypanosoma cruzi. As to the kind of experiment: Trypanosoma cruzi phosphomannomutase and mannose-1-phosphate guanylyltransferase assay. The class given is functional. The conditions noted are these: 10 µM.
Assay [6] has as its target T2, Arginase-2, mitochondrial (Homo sapiens) (UniProt P78540).
T2 sequence (whole entry): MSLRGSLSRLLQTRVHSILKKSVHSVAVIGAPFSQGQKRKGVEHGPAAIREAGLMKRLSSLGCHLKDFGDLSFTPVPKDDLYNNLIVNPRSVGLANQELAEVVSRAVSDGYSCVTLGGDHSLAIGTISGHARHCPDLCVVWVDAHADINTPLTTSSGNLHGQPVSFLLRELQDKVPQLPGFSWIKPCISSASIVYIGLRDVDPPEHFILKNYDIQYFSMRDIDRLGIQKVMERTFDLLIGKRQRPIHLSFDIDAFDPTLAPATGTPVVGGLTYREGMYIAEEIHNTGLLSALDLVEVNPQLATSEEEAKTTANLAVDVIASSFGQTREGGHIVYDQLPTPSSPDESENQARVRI
Nature of the assay: in vitro enzyme assay to detect the production of urea directly proportional to the activity of Arginase II. Note: in the data most compounds retested in dose-response had high values. The conditions noted are these: 33.3 µM. The class given is functional.

The target in assay [7] is T3, Proteasome subunit beta (Trypanosoma cruzi) (UniProt O96673).
T3 sequence (whole entry): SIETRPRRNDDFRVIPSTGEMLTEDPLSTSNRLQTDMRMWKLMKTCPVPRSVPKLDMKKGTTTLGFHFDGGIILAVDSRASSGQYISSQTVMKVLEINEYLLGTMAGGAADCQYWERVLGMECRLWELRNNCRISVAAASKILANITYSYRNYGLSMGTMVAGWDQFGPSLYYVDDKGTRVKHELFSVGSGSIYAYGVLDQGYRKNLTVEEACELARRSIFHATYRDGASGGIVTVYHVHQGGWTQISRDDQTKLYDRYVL
As to the kind of experiment: Trypanosoma cruzi proteasome chymotrypsin-like activity (TcProtChymo) assay. Note: in the data most compounds retested in dose-response had high values. The settings on record: 9.37 µM. The class given is functional.

Assay [8] is filed under the species Homo sapiens. As to the kind of experiment: To identify inhibition of the IFN signalling (Jak-Stat) pathway via expression of an eGFP reporter gene under the control of an IFN-stimulated response element (ISRE) containing MxA promoter. The settings on record: 30 µM. The assay is classed as functional. In general terms: A reporter such as luciferase makes a cellular process visible.

Assay [9] concerns the target T4, Tyrosyl-tRNA synthetase, putative (Trypanosoma cruzi (strain CL Brener)) (UniProt Q4DSP6).
T4 sequence (whole entry): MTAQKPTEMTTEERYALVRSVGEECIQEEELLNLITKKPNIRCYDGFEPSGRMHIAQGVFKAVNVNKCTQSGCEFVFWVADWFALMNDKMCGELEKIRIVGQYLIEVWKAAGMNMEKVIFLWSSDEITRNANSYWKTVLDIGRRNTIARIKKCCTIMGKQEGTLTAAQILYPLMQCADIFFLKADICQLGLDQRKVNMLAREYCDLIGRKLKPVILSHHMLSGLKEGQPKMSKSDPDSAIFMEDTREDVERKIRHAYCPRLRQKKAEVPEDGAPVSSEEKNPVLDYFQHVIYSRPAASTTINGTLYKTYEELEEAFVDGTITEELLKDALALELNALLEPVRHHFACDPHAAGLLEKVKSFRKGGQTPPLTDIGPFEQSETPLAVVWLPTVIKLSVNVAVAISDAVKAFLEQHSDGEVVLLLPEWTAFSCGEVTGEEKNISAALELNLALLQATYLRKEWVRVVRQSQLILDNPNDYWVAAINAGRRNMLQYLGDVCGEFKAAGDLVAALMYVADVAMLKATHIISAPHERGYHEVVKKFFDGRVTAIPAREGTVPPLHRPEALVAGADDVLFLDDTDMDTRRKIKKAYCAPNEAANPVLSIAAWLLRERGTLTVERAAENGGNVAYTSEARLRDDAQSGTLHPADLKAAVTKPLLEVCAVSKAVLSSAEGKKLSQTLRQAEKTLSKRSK
Nature of the assay: Trypanosoma cruzi tyrosyl tRNA synthetase (TcYRS) _High Tyrosine SOP. Note: in the data most compounds retested in dose-response had high values. The settings on record: 30 µM. The class given is functional.

Assay [10] deals with T4, Tyrosyl-tRNA synthetase, putative (Trypanosoma cruzi (strain CL Brener)). As to the kind of experiment: Trypanosoma cruzi tyrosyl tRNA synthetase (TcYRS) SOP. The settings on record: 30 µM. The assay is classed as functional.
Assay [11] concerns the target Chromo domain-containing protein 1 (Saccharomyces cerevisiae (strain ATCC 204508 / S288c) (Baker's yeast)) (UniProt P32657). As to the kind of experiment: ScCHD-1 Enzyme Inhibition Assay. Note: in the data most compounds retested in dose-response had high values. The conditions noted are these: 30 µM. The class given is functional.

Chain of Chromo domain-containing protein 1 (Saccharomyces cerevisiae (strain ATCC 204508 / S288c) (Baker's yeast)) (P32657 whole entry, the tested form may be a part): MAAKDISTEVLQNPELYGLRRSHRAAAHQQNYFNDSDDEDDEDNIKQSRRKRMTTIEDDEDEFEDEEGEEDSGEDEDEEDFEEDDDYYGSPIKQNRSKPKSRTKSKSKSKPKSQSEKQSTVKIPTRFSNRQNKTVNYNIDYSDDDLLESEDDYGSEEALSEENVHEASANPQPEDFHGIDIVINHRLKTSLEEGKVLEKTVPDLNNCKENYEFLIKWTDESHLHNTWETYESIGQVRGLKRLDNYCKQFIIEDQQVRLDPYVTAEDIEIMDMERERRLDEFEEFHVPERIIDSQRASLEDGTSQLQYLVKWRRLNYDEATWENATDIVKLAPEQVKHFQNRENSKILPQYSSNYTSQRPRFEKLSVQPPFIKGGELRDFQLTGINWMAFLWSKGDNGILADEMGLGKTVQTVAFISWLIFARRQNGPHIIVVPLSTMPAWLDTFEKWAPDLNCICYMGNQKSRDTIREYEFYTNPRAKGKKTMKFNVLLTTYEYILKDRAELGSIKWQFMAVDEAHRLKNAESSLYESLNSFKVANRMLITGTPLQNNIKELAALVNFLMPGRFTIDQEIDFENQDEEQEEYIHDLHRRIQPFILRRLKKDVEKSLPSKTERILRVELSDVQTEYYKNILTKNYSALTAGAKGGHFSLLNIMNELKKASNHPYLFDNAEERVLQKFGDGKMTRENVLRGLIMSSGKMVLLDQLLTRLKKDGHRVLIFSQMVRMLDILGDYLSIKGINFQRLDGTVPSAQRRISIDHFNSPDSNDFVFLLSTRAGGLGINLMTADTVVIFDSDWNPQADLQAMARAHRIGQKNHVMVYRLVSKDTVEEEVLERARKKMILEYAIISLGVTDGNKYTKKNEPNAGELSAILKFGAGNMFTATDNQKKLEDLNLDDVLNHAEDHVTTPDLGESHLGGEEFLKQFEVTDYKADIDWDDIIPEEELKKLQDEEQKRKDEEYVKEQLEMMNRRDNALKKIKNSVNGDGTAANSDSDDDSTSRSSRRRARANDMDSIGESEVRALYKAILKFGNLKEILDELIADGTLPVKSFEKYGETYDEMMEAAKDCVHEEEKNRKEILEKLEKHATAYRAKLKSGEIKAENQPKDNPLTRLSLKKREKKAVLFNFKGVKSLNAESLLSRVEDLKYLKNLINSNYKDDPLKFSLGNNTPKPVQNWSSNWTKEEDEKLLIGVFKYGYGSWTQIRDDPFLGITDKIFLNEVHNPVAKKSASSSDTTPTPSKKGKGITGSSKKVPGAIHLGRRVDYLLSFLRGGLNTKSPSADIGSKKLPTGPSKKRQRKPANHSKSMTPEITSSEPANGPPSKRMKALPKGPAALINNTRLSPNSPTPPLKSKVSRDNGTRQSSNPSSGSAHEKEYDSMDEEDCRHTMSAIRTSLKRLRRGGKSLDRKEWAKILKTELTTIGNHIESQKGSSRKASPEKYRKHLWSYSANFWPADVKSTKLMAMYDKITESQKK

On to `CCCc1cc(C(=O)N(C)Cc2cnc3ccccc3n2)n(C)n1`, for which the Percent Effect in [1] was -7.11%; in assay [2], 5.2%; in assay [3], 2.82%; in assay [4], 6.76%; in assay [5], 2.06%; in [6], 11%. Besides, the Percent Effect in assay [7] amounted to 8.82%; in assay [8], 7.96%; in [9], 7.53%; in assay [10] it was 11.1%; in assay [11], 2.1%.

Consider `Cc1cc(C)n(C2CN(CC(O)COc3ccc(F)cc3)C2)n1` (stereo not given), for which the Percent Effect in [1] was -3.4%; in [2], -20.8%; in assay [3], 2.93%; in assay [4], 9.67%; in [5], -1.12%; in assay [6] it was 1.42%. For the same compound, the Percent Effect in assay [7] is -0.169%; in [8] it was -11.2%; in assay [9] it was 4.85%; in assay [10], -4.88%; in [11], -2.37%.

For `COCCN1CC[C@@H](O)[C@@H]1Cc1ccccc1`, the Percent Effect is 1.28% in assay [1]; 6.67% in [2]; 2.24% in assay [3]; 0.614% in [4]; -10.4% in assay [5]; -8.63% in [6]. For the same compound, the Percent Effect in assay [7] is 10.7%; in assay [8], -7.47%; in [9], 2.12%; in [10], 0%; in assay [11] it was -7.73%.

With `CC(=O)N1CCN(Cc2nnc(C(C)(C)C)o2)CC1`, the Percent Effect in assay [1] is 0.446%; in assay [2], 5.41%; in [3] it was -5.16%; in [4], -0.469%; in assay [5], -0.772%; in [6], 2.86%. The Percent Effect in assay [7] is 14.3%; in assay [8], 7.35%; in assay [9], 1.59%; in [10], 9.76%; in assay [11], -3.99%.

For the compound `O=C(c1cc(=O)[nH]c(=O)[nH]1)N1CCCCC1c1nc2cc(F)ccc2[nH]1` (stereo not given), the Percent Effect in assay [1] is -4.1%; in [2], 1.39%; in [3] it was 2.15%; in assay [4] it was -1.84%; in assay [5] it was 1.07%; in [6], 3.97%. Besides, the Percent Effect in [7] is 6.14%; in assay [8], -12.1%; in assay [9], 3.16%; in assay [10], 7.69%; in assay [11], -2.87%.

Take `CC(=O)NCCNC(=O)c1cnc(-c2ccccc2)nc1`: the Percent Effect in [1] is -2.95%; in assay [2], 2.7%; in assay [3] it was 0.346%; in assay [4] it was 11.7%; in assay [5] it was -4.59%; in assay [6], 4.22%. Further, the Percent Effect in assay [7] was 3.35%; in [8], 0.496%; in [9] it was 6.45%; in [10], 11.1%; in [11] it was -5.21%.

Take `Cc1cc(N(C)C)nc(C2(C)CCCN2C(=O)c2cnccn2)n1` (stereo not given): the Percent Effect in [1] is -2.86%; in assay [2], 8%; in assay [3], 5.28%; in assay [4] it was -5.27%; in assay [5] it was 7.48%; in [6], 2.1%. In addition, the Percent Effect in [7] is 11.4%; in [8], -1.62%; in assay [9], 1.06%; in [10], 8.97%; in assay [11], -2.81%.

In the case of `Cc1cc(CN2CCN(C(=O)c3sccc3C3CC3)CC2)on1`, the Percent Effect in [1] is -1.18%; in [2] it was 10.4%; in [3], 2.54%; in assay [4], -6.72%; in assay [5], -7.35%; in assay [6], 1.05%. The Percent Effect was 9.62% in assay [7]; 18.1% in assay [8]; 4.76% in [9]; 18.8% in [10]; -15.4% in assay [11].

`Cc1noc([C@H]2C[C@@H]3CCN(C(=O)N(C)C)C[C@H]3O2)n1`: the Percent Effect is -0.638% in assay [1]; -2.7% in assay [2]; 6.92% in assay [3]; 9.3% in assay [4]; -2.25% in [5]; 0.319% in assay [6]. Moreover, the Percent Effect was 15.5% in [7]; -7.89% in assay [8]; -1.08% in assay [9]; 2.56% in [10]; 0.431% in assay [11].

With `CCc1nc(CN(C)C2CCN(Cc3ccc(C#N)cc3F)C2)no1` (stereo not given), the Percent Effect was -6.15% in [1]; 10.8% in [2]; -3.61% in assay [3]; -0.906% in assay [4]; -6.7% in [5]; -6.01% in assay [6]. Further, the Percent Effect in assay [7] is 12.6%; in assay [8] it was 20.8%; in assay [9] it was 7.39%; in [10], 1.24%; in assay [11], -7.82%.
